Results from PubChem BioAssay.

Assay: P. aeruginosa biofilm formation inhibitors, primary screen, PAO1 strain, BacTiter-Glo luminescence, LB-PBS (AID 1144)
Settings: 12 h, higher = more signal; call rule not given here

z-score, inactive:
C=CC[C@@H]1C=C[C@H](ON=C2c3cc(OC)ccc3O[C@H](c3cccc(OC)c3)[C@H]2O)[C@@H](CO)O1 0.0436
COCCOC(=O)N1C(=O)[C@@]2(c3cc(C#CCNC(N)=O)ccc31)[C@H](c1ccc(O)cc1)N1[C@H](c3ccccc3)[C@H](c3ccccc3)OC(=O)[C@H]1[C@@H]2C(=O)N1CCCCCCC1 -0.945
CC(C)(C)N1C(=O)[C@H]2[C@H]3[C@H](O)[C@H](O)CC(=NOCc4ccccc4)[C@@H]3CC[C@H]2C1=O 0.614
O=C1C[C@]2(c3ccc([N+](=O)[O-])cc3)C(=O)N(CCN3CCOCC3)c3cc(CO)ccc3[C@H]2N1CC12CC3CC(CC(C3)C1)C2 -0.954
CC[C@@H](c1ccccc1)n1c(=O)n2n(c1=O)[C@H]1[C@H](O)[C@@H]3O[C@@H]3C(=NOCC(C)C)[C@H]1CC2 0.51
O=C1[C@H]2[C@H]3[C@H](O)[C@H](O)CC(=NO[C@@H]4O[C@H](CO)[C@@H](O)[C@H](O)[C@H]4O)[C@@H]3CC[C@H]2C(=O)N1Cc1ccc2c(c1)OCO2 0.572
CC(C)=C1C(=O)C(c2ccccc2)=C2CN3C(=O)N(CCc4ccccc4)C(=O)[C@]3(Cc3ccc(F)cc3)[C@H]21 -0.00959
CO[C@@H]1COC(=O)CCC[C@@H](C)[C@H](OC)COC(=O)[C@H](Cc2ccccc2)NC(=O)CC=C[C@H]1C -0.894
Cc1ccc(F)cc1S(=O)(=O)N[C@@H]1CCN(Cc2ccc(CC(C)C)cc2)C1 -0.158
CC(C)[Si]1(C(C)C)O[C@@H](c2ccccc2)c2cc(C3CC3)nc(-c3ccccc3)c21 -0.134
COC(=O)[C@@]1(Cc2ccc(F)cc2)[C@H]2c3cc(C(=O)N(C)C)n(Cc4ccc(OC)c(OC)c4)c3C[C@H]2CN1C(=O)c1ccccc1 -0.642
CCOC(=O)CCN1C(=O)[C@H]2[C@H]3[C@H](O)C=CC(=O)[C@@H]3CC[C@H]2C1=O -0.281
C[C@H](c1ccccc1)N1C(=O)[C@H]2[C@@H]3C(=CC[C@H]2C1=O)C(=O)[C@H]1O[C@H]1[C@H]3O 1.16
CS(=O)(=O)CCOC(=O)C1=CC(CCCO)=CC(c2cccs2)N(Cc2cccc(OC(F)(F)F)c2)C=C1C(=O)OCCS(C)(=O)=O (stereo not given) 0.957
O=C1[C@H]2[C@H]3[C@H](O)[C@H](O)CC(=NO[C@@H]4O[C@H](CO)[C@@H](O)[C@H](O)[C@H]4O)[C@H]3CC[C@H]2C(=O)N1Cc1ccc2c(c1)OCO2 1.58
Cc1cc2c(nc1C)CCCN2CC(C)ON=C1[C@H]2CCn3c(=O)n(-c4ccccc4)c(=O)n3[C@H]2[C@H](O)[C@@H]2O[C@H]12 (stereo not given in full) -0.258
Cc1cc(C)c(-c2cc([C@H](C)ON=C3[C@H]4CCn5c(=O)n(-c6ccccc6)c(=O)n5[C@H]4[C@H](O)[C@@H]4O[C@H]34)on2)c(C)c1 1.96
COc1ccc([Si](C)(C)[C@@H]2[C@@H](CCO)O[C@]3(C(=O)N(Cc4ccc(NC(C)=O)cc4)c4ccccc43)[C@H]2C)cc1 0.525
c1ccc(C2NCCc3c2[nH]c2ccccc32)cc1 (stereo not given) -0.0191
CC(=O)C[C@H](O)[C@@H](NC(=O)OC(C)(C)C)C(C)C -1.13
CO[C@H]1O[C@H](CO)[C@@H](OC(=O)Nc2ccc(C#N)cc2)[C@H](OC(=O)c2cc3ccccc3[nH]2)[C@H]1OC(=O)c1cc2ccccc2[nH]1 -2.05
CO[C@@H]1COC(=O)[C@@H]2CCCN2C(=O)[C@@H](C)COC(=O)[C@H](COCc2ccccc2)NC(=O)CC=C[C@H]1C -0.623
COc1ccc(O[C@H]2C=C[C@@H](c3ccccc3)O[C@@H]2COC(=O)CCC(C)=NO[C@H](C)c2cn([C@@H]3COC[C@H]3O)nn2)cc1 -1.39
CC(CCC(=O)OC[C@H]1O[C@H](C#Cc2ccccc2)C=C[C@@H]1Oc1ccc(C)cc1)=NO[C@@H](C)c1cn([C@H](CO)Cc2ccccc2)nn1 -1.07
CO[C@H]1COC(=O)[C@H](C)COC(=O)CC=C[C@@H](C)[C@H](OC)COC(=O)CC=C[C@@H]1C -0.272
